# Screening results (PubChem)
# DT40 TDP1 no CPT: qHTS for Inhibitors of human tyrosyl-DNA phosphodiesterase 1 (TDP1): qHTS in cells in absence of CPT; DT40 Tdp1-/- hTDP1 cells, no CPT, ATP luminescence, 48 h; Potency, µM (series often up to 46.2 µM), without a hit: top-dose activity change, negative = growth inhibition, most hits filed as inhibitors; 420,000 compounds, 15% hits; AID 686978, 2013; also: potency is read from the fitted curve at half-maximal effect; % is scaled to controls: 0 for no effect and ±100 for the full control effect; nearly all actives have a fitted effect of over 55% in size
#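 Stably hTDP1-transfected Tdp1-null chicken DT40 cells were treated with library compounds minus camptothecin and grown for at least 48 hr at 37 °C, after which cellular ATP was quantified by luminescence.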
# IL1B secr inh: qHTS for Inhibitors of Inflammasome Signaling: IL-1-beta AlphaLISA Primary Screen; THP-1 LPS/ATP IL-1B secretion, AlphaLISA, 16 h; active compounds read low; activity change, % at 57.5 µM; 360,000 compounds, 4.7% hits; AID 743279, 2014; in the data active = activity change below about -50%; inconclusive = mostly about -30% to -49%; also: % is scaled to controls: 0 for no effect and ±100 for the full control effect
#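 THP-1 cells pretreated 1 hr with compounds (up to 57.5 uM final), then stimulated with LPS (250 ng/mL final) plus ATP (1.25 mM final); secreted IL-1B measured by AlphaLISA after 16 hr, decreased signal indicating inhibition.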
# DT40 TDP1 CPT: qHTS for Inhibitors of human tyrosyl-DNA phosphodiesterase 1 (TDP1): qHTS in cells in presence of CPT. chicken DT40 Tdp1-/-;hTDP1 cells + 20 nM CPT, ATP luminescence, 48 h. Potency, µM (highest dose often 46.2 µM), for inactives: at the top dose activity change, negative = growth inhibition, hits mostly inhibitors. AID 686979, 2013. 420,000 compounds, 12% hits; also: potency is read from the fitted curve at half-maximal effect; % is scaled to controls: 0 for no effect and ±100 for the full control effect; nearly all actives have a fitted effect of over 55% in size
#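 Chicken DT40 Tdp1-/- cells stably complemented with human TDP1 were seeded at 400 cells/well in medium containing 20 nM camptothecin, exposed to pin-transferred compounds, and grown at 37 °C for at least 48 hr. Viability was read as ATP luminescence.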
# DRD3 antagonist: qHTS of D3 Dopamine Receptor Antagonist: qHTS; max response, negative = inhibition, %; 360,000 compounds, 2.5% hits; D3R cells, DiscoveRx beta-arrestin luminescence, antagonist mode; active compounds read low; in the data active = max response below about -50%; inconclusive = no clear call, values can overlap the other calls; also: % is scaled to controls: 0 for no effect and ±100 for the full control effect
#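 Cells plated overnight at 1500 cells/well, then exposed to library compounds with dopamine controls for 90 minutes at 37 degrees C. DiscoveRx reagent added for 30–60 minutes at room temperature; luminescence read, quantitative HTS format.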
# DRD3 agonist: qHTS of D3 Dopamine Receptor Agonist: qHTS | D3R DiscoveRx beta-arrestin cells, luminescence, 90 min | 410,000 compounds, 0.58% hits | max activation, %; in the data active = max activation above about 30%; also: 0% is about no effect
#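 Agonist mode: compounds and dopamine controls were applied to plated cells for 90 min at 37 degrees C after an overnight attachment at 1500 cells/well. Luminescent read-out followed 30 - 60 minutes at room temperature with DiscoveRx detection reagent.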
# ClpP mod: qHTS Assay for Activators of ClpP | ATP-dependent Clp protease proteolytic subunit (Bacillus subtilis (strain 168)), P80244 | purified B. subtilis ClpP, FRET peptide cleavage, 20 min | Potency, µM (series often up to 57.5 µM), for inactives: at the top dose activity change, negative = active | 340,000 compounds, 1.9% hits; active = well fitted falling curve with a large enough effect; inconclusive = small, poorly fitted or top-dose-only effect; inactive = no such curve, though single readings can be large or run the other way; also: potency is read from the fitted curve at half-maximal effect; the source files actives as falling curves though it sought activators and does not explain the sign; nearly all actives have a fitted effect of over 65% in size
# Target sequence (P80244 whole entry, looked up): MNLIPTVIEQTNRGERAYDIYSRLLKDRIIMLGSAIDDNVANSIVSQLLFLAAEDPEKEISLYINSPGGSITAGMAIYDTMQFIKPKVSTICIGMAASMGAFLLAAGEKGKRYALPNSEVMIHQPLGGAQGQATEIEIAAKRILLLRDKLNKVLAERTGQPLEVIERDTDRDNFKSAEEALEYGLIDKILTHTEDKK
#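 ClpP 10 microg/mL final, pH 8 Tris/KCl buffer with BSA, glycerol, Tween-20; compound pinned in; FRET-FV substrate; RT 20 min; Ex320/Em430; ΔFRET vs ADEP 5.8 microM, DMSO, no enzyme.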
# The depositor's hits bear a star; i = inactive; ? = inconclusive; / = no result shown; ! = not confirmed by another sample; [ ] = dose if it differs, or a comment. An excerpt weighted towards active compounds, which were near 21% of everything screened. Unless noted, calls follow the shape of the dose curve; as a rule, active = well fitted inhibition curve with a large enough effect; inconclusive = small, poorly fitted or top-dose-only effect; inactive = flat fitted curve, though single readings scatter.
SMILES,DT40 TDP1 no CPT,IL1B secr inh,DT40 TDP1 CPT,DRD3 antagonist,DRD3 agonist,ClpP mod
Cc1ccc2cc(CN(CC(C)C)S(=O)(=O)c3cccc4nonc34)c(=O)[nH]c2c1,-14%,16,-29%,4,-4,-6%
Cc1cc(C)cc(NC(=O)CSc2nc(N)c(NC(=O)c3ccc(Br)o3)c(=O)[nH]2)c1,3%,i,3%,0,-5,-7%
Cc1ccc(Nc2nnc(-c3ccc(C)c(S(=O)(=O)N4CCOCC4)c3)c3ccccc23)cc1,10µM*,/,16µM*,/,-15,-1%
O=C(Nc1ccnn1C1CCN(C(=O)c2cc(Cl)ccc2F)CC1)C1CCOC1 (configuration not stated),-1%,22,-2%,-6,-1,-1%
CC(C)n1cc(CN2CCCC(C(=O)Nc3ccccc3Oc3cccnc3)C2)cn1 (configuration not stated),-12%,1,-3%,3,-21,/
CCOC(=O)[C@]12CCC=C1N(Cc1cccc3ccccc13)C(=O)[C@H](CC(=O)NCc1cccs1)C2,?,-69*,?,-19,-11,-15%
ClCc1nc2ccccc2n1Cc1ccccc1,7.3µM*,-2,10µM*,-8,-1,-4%
COc1ccc(NS(=O)(=O)c2ccc(C)c(C(=O)N3CCCCCCC3)c2)cc1,?,12,?,-7,-18,-1%
COc1ccc(NC(=O)c2cc(-c3ccc(F)cc3OC)n[nH]2)c(OC)c1,15µM*,/,16µM*,47,19,-20%
N[C@@H](Cc1cnc[nH]1)C(=O)O,-14%,/,0%,/,1,/
COc1cc(-c2nc3ccc(N4CCN(C)CC4)cc3[nH]2)cc(OC)c1OC,?,-52*,?,-3,1,/
Cc1cc2ccccc2n1CCNC(=O)c1ccccc1F,16µM*,/,?,/,-7,-2%
Cc1ccc(S(=O)(=O)Nc2ccc(S(=O)(=O)Nc3nccs3)cc2)c([N+](=O)[O-])c1,?,?,?,-8,2,2%
CCN1C(N(C)CCc2c[nH]c3ccccc23)=N[C@@H](c2cccc(C(F)(F)F)c2)C(C(=O)OC)=C1C,23µM*,?,9.2µM*,21,2,0%
Cc1ccccc1C(=O)N1CCC[C@H]1C(=O)N1CCC[C@H]1C(=O)NCc1ccccn1,-13%,26,0%,16,7,0%
Cc1ccc(S(=O)(=O)N2CCOCC2)cc1C(=O)N(C)CCOc1ccc(Cl)cc1,16µM*,-16,?,-15,3,/
Cc1ccc(NC(=O)Nc2ccc(F)cc2)cc1Cl,23µM*,?,?,-22,-3,/
Cn1nc(/C=C/c2ccccc2)ccc1=O,?,-23,-1%,-19,-7,/
Cc1csc(N2CCCC2c2nc3cc(C(F)(F)F)ccc3n2CCOCCO)n1 (configuration not stated),?,-15,9.2µM*,13,-15,4%
COC(=O)COc1ccc(C2NC(=O)NC(c3ccccc3)=C2C(C)=O)cc1Br (configuration not stated),0%,-71*,2%,5,6,1%
COc1c2c(cc3c1C(CC(=O)c1c(O)c(OC)c4occc4c1OC)[N+](C)(C)CC3)OCO2 (configuration not stated),-21%[9.04 µM],/,2%[9.04 µM],/,/,/
CCOC(=O)c1c(NC(=O)c2ccc(S(=O)(=O)N(CC(C)C)CC(C)C)cc2)sc2c1CCN(CC)C2,16µM*,/,8.2µM*,/,2,-7%
Cc1cc(C)c(NC(=O)CN(C)CC(=O)N(C)CC(=O)Nc2c(Cl)cccc2Cl)c(C)c1,-8%,-3,-21%,-8,2,1%
CCn1c(Nc2ccccc2Cl)nc2ccccc21,-26%,-7,-20%,6,0,/
C[C@H]1CCCCO[C@H](CN(C)C(=O)C2CCCCC2)[C@@H](C)CN([C@@H](C)CO)C(=O)c2cc(NC(=O)NC3CCCCC3)ccc2O1,21µM*,-25,21µM*,8,3,-8%
